Experiment [1] has as its target Protein Mdm4 (Homo sapiens) + E3 ubiquitin-protein ligase Mdm2 (Homo sapiens) (UniProt O15151+Q00987). Briefly: human Mdm2/MdmX binding disruption – cell-based, luminescence, single concentration, set 2, confirmation (AID 504601;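 active means mean inhibition of the luminescence signal across two replicates at or above 26 percent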). The note with it: SaOS-2 split-luciferase Mdm2/MdmX complementation, at 8 µM, stronger effect = higher value.
Experiment [2] is described as follows: HIF-2a driven luciferase blockers, single dose – luminescence, 786-0 RCC cells, confirmation (AID 651580;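 active means mean inhibition across four replicates of at least 40 percent at the single tested concentration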). The note with it: HIF-2a luciferase reporter luminescence, overnight, at 18.8 µM, stronger effect = higher value. On the technique in general: A reporter such as luciferase makes a cellular process visible.
Experiment [3] is described as follows: HIF-1a luciferase reporter signal reduction – MiaPaCa-2 cells, single concentration, counter-screen for HIF-2a inhibitor project, confirmation (AID 651589;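 active means mean inhibition of the reporter signal across four replicates at the single tested dose of 50% or more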). The settings on record: MiaPaCa-2 HIF-1a luciferase reporter, desferoxamine, overnight; at 18.8 µM; stronger effect = higher value.
Experiment [4] deals with Tumor necrosis factor receptor superfamily member 10B (Homo sapiens) (UniProt O14763). Briefly: viability loss of caspase-8 NB7 cells with TRAIL – with/without TRAIL, luminescence panel, confirmation (AID 651596; in the data active means activity above about 50%). The settings on record: NB7 neuroblastoma + caspase-8, TRAIL sensitization, NB7 Caspase-8, with TRAIL, mean of runs, at 10 µM, stronger effect = higher value.
Test in experiment [5]: as above
The note with it: NB7 neuroblastoma + caspase-8, without TRAIL, NB7 Caspase-8, without TRAIL, mean of runs, at 10 µM.

The nature of experiment [6]: apoptosome-driven caspase-3 activation blockers – biochemical, fluorescence, DEVD-Rh110, 20 µM, confirmation (AID 504614).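 Further: plate controls were DMSO wells for no effect and DEVD-CHO caspase inhibitor control wells for full effect.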 The note with it: reconstituted apoptosome, caspase-3 DEVD-Rh110 fluorescence; at 20 µM; stronger effect = higher value.
Experiment [7] is described as follows: detection-step artefacts after completed caspase reaction – biochemical, fluorescence, Rh110, 20 µM, artefact control for Apaf-1 inhibitor project, confirmation (AID 504615;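 active means signal rise of 40% or more at 20 µM, treated as a fluorescence artifact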). The settings on record: quenched caspase reaction, at 20 µM, stronger effect = higher value.

The other results are listed elsewhere or left out. The source made the active and inactive calls.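 How the source made its calls, unless noted: active means mean inhibition of at least 40% at 20 µM; inactive means the rest.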

One may read the inhibition as the change of the read-out against control, counted positive when it falls.

Sequence of Protein Mdm4 (Homo sapiens) + E3 ubiquitin-protein ligase Mdm2 (Homo sapiens) (O15151 whole entry, looked up): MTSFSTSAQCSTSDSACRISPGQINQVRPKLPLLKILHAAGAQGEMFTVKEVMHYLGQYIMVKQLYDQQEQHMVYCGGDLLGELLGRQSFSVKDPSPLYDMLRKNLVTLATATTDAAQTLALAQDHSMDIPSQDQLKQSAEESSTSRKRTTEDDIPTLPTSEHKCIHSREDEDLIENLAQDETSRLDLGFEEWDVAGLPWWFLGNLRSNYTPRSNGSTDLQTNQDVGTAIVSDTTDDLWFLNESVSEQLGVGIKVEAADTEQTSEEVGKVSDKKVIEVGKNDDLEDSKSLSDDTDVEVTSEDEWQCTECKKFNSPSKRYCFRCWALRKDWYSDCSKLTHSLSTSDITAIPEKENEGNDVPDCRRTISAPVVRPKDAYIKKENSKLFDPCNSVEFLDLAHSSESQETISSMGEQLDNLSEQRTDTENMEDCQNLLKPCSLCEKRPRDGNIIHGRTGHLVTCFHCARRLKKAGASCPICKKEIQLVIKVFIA
Sequence of Protein Mdm4 (Homo sapiens) + E3 ubiquitin-protein ligase Mdm2 (Homo sapiens) (Q00987 whole entry, looked up): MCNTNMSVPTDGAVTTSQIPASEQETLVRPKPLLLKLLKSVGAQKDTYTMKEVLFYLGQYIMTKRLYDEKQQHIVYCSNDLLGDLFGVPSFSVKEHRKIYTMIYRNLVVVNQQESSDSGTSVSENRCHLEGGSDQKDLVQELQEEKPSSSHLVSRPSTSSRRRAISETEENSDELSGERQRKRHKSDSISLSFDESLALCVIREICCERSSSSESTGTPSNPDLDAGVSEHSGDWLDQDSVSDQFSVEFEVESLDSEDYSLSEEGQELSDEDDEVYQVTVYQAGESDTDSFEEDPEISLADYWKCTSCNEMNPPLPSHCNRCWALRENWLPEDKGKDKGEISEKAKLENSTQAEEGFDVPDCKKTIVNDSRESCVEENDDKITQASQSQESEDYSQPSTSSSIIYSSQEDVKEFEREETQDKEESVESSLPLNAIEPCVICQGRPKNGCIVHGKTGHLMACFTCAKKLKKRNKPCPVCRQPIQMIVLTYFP
Sequence of Tumor necrosis factor receptor superfamily member 10B (Homo sapiens) (O14763 whole entry, looked up): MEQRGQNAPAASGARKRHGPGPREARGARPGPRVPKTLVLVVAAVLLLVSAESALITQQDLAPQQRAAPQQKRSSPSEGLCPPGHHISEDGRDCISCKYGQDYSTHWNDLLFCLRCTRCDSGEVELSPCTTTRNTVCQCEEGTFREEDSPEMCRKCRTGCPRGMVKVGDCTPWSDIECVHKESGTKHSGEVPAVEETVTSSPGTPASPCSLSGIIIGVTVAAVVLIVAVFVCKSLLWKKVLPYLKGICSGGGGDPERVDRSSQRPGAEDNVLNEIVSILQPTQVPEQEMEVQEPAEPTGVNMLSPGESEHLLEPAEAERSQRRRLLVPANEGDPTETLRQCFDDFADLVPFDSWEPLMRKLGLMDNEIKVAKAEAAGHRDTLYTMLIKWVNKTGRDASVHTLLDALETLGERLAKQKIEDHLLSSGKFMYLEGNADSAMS

`CCN(CC)S(=O)(=O)c1ccc(NC(=O)c2cccnc2Cl)c(NC(=O)c2cccnc2Cl)c1`: the inhibition in experiment [1] was 75.5% (active); in experiment [2], 91.6% (active); in experiment [3], 62.3% (active).

Take `O=C(CC(O)(C(F)(F)F)C(F)(F)F)Nc1ccc(Cl)c(Cl)c1`: the inhibition in experiment [1] was 103% (active). The activity in experiment [4] was 61.6%; in experiment [5], 63.1%.

`CCC(C)(C)c1ccc(OCC(=O)N(C)C)c(C(C)(C)CC)c1`: the inhibition in experiment [6] was 17.9% (inactive). Moreover, the activation (fluorescence interference) in experiment [7] is 8.45% (inactive).

As for `Cc1[nH]c(=O)c(C(=O)/C=C/c2ccccc2)c2c1CCCC2`, the inhibition in experiment [1] is 103% (active); in experiment [2], 81.1% (active); in experiment [3], 105% (active).

For the molecule `CN1CCN(c2ccccc2NC(=O)COc2ccc(C3CCCCC3)cc2)CC1`, the inhibition in experiment [6] is 7.86% (inactive). Moreover, the activation (fluorescence interference) in experiment [7] was 2.41% (inactive).

In the case of `COc1ccc(NC(=O)CN(Cc2ccccc2)S(C)(=O)=O)cc1OC`, the inhibition in experiment [6] was 3.82% (inactive). Further, the activation (fluorescence interference) in experiment [7] was 2.48% (inactive).

Take `COC1=C(N2CCOCC2)C(=O)c2ccccc2C1=O`: the inhibition in experiment [6] is 29.1% (inactive). Moreover, the activation (fluorescence interference) in experiment [7] is 4% (inactive).

With `COc1ccccc1C1C(C#N)=C(N)Oc2c1c(-c1ccccc1)nn2-c1ccccc1` (stereo not given), the inhibition in experiment [6] is 19.9% (inactive). The activation (fluorescence interference) in experiment [7] was 5.51% (inactive).

For `Cc1ccc2c(c1)C1CN(C)CCC1N2S(=O)(=O)c1ccc(Oc2ccc([N+](=O)[O-])cc2)cc1` (stereo not given), the inhibition in experiment [6] was 20.2% (inactive). The activation (fluorescence interference) in experiment [7] is 1.73% (inactive).

Consider `CCN(CC(=O)NCc1cccs1)C(=O)c1cccc(S(=O)(=O)Nc2ccccc2OC)c1`, for which the inhibition in experiment [6] is 36.9% (inactive). Moreover, the activation (fluorescence interference) in experiment [7] was -3.02% (inactive).

As for `CCN1C(=NCc2ccc(OC)cc2)N[C@@H](CCc2ccccc2)[C@H](C(=O)NCc2ccc(OC)cc2)[C@H]1C`, the inhibition in experiment [6] is 4.13% (inactive). Also, in experiment [7], the activation (fluorescence interference) was 7.82% (inactive).
